Many of the other results were omitted from the sample, so hits are more common in it than they were.
Pf Dd2 inh: inhibitors of Plasmodium falciparum Dd2 growth. P. falciparum Dd2 growth, SYBR Green, 72 h. Potency, µM (titrated, usually from 28.9 µM), for the others: at the highest dose activity, negative = inhibition, most hits filed as inhibitors. actives 4.3% (n = 120,000); active = well fitted inhibition curve with a large enough effect;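 note: plate controls were DMSO vehicle for no effect and reference drug for full effect; nearly all actives have a fitted effect of over 65% in size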
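Infected erythrocytes (Dd2, 0.3% parasitemia, 2.5% hematocrit final) are added to compound in RPMI-1640/Albumax II medium, grown 72 h at 37C in low oxygen, then lysed with saponin/Triton-X containing SYBR Green and read by fluorescence.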
* = called active by the depositor; i = inactive; ! = not active in a repeat; [ ] = remark or other dose. Potency is the fitted concentration of half-maximal effect.

SMILES	Pf Dd2 inh
CCN(CC)c1ncccc1CNC(=O)c1ccc(C)s1	1%
C=CCNC(=O)[C@@H]1Cc2cn(Cc3cc(C)on3)c3cccc(c23)[C@H](CC(C)C)N1	-24%[44.1 µM]
O=C(c1ccco1)N1CCN(C(=O)c2cnn(-c3cccc(F)c3)c2C2CCNCC2)CC1	2%
Cc1c(-c2ccccc2)c(=O)oc2c(CN3CCOCC3)c(O)ccc12	8.9µM*
CN(C)c1ccc(CNC(=O)C2CCN(c3nc4ccccc4[nH]3)CC2)cc1	29%
COc1ccc(CN2C(=O)[C@@H]3C[C@@H](CN3Cc3ccc(S(C)(=O)=O)cc3)Oc3ccccc32)cc1	i
Cn1cnc(S(=O)(=O)N2CCCN(C(=O)c3ccncc3)CCNC(=O)CC2c2ccccc2)c1 (stereo not given)	-1%
Nc1nnnn1CC(=O)N1CCCCC1CCc1ccccn1 (stereo not given)	-3%
COc1ccc(CN2CCC3(CC2)NC(=O)c2ccccc2O3)cc1	13µM*
Cc1nn(C)c(C)c1C(=O)N1CCCN(Cc2ccc(F)cc2)C(C(C)C)C1 (stereo not given)	-5%
CN(C)C[C@@H]1CN(Cc2cccnc2)C[C@H]1NC(=O)C1CC=CCC1 (stereo not given in full)	i
O=C(Cn1c(=O)c2c(n1Cc1ccccc1)CN(Cc1ccccc1)CC2)Nc1cccc(F)c1	-9%
COc1cccc(CN2CCOC3CCN(Cc4ccc(C#N)cc4)CC3C2=O)c1 (stereo not given)	i
CC(C)NC(=O)C(NC(=O)c1ccc(F)cc1)C1CCN(C(=O)c2ccccc2F)CC1 (stereo not given)	13%
Cc1noc([C@@H]2CC(F)(F)CN2S(=O)(=O)c2cccc(F)c2)n1	18%
CNC(=O)[C@@H]1CN(C(=O)c2cc(C)n(CCOC)c2C)C[C@H]1CO	1%
Cc1nn(-c2ccccc2)c(C)c1[C@@H]1C=C[C@@H](NC(=O)CCCC(=O)O)C1	-1%[44.1 µM]
CCN(CC)S(=O)(=O)c1ccc(NC(=O)c2cc3ccc4cccnc4c3[nH]2)cc1	11µM*
Brc1ccc(Nc2c3c(nc4nncn24)CCC3)cc1	4µM*
CCc1ccc(N2CC(c3noc(-c4cc(F)cc(F)c4)n3)CC2=O)cc1 (stereo not given)	1%
COCCNC(=O)[C@@H]1CCC[C@@H](N(C)C)CN(C)C(=O)C1	-1%[44.1 µM]
COc1c(F)cc(CNCC2(O)CCCNC2)cc1F (stereo not given)	0%
O=C1NCCOCCN[C@H]2CCC[C@@H]12	63%
Cc1ccc(-n2c(C3CCN(C(=O)CC4CCCCC4)CC3)n[nH]c2=O)cc1	-1%
CCc1ccccc1N(CC)C(=O)C1CCN(c2ncnc3c2nc2n3CCCCC2)CC1	11µM*
SMILES	Pf Dd2 inh
CC(C)NC(=O)N(C1CC1)C1CCOC2(CCN(C(=O)Cc3cccc(F)c3)CC2)C1 (stereo not given)	1%
CC(C)[C@H]1CN(CCC(=O)O)C[C@@H]1NC(=O)c1ccc(CO)o1	2%
CC(C)(C)n1nnnc1C1CC2(CCOCC2)C(=O)N1Cc1cccc(C(F)(F)F)c1 (stereo not given)	-18%
COc1ccc(S(=O)(=O)NCCNc2cc(C)nc3ccnn23)cc1	-13%
Cc1cccc(C)c1NC(=O)CCCN1C(=O)CCn2nc(-c3cn(C)c4ccccc34)cc21	44%
Cc1nc(N2CCN(C(=O)c3cccc(F)c3)CC2)cc(C(F)(F)F)n1	-15%
Cc1ccc(C2=NC3(CCN(C(=O)c4ccccc4C)CC3)ON2)cc1	6.3µM*
CN(CC(O)COc1cccc(CNCCOc2ccccc2)c1)C1CCCCC1 (stereo not given)	4.5µM*
CC(C)NC(=O)N1CCCC(c2nc(-c3cccnc3)no2)CCNC(=O)CC1 (stereo not given)	-4%
Cc1cc(C(=O)N2CCCCCC2c2nnc(-c3ccccc3)o2)nn1C (stereo not given)	-25%
COc1ccc2c(c1)CN(Cc1ccc(C(F)(F)F)cc1)CC[C@H]1COC(=O)N21	i
COC(=O)c1scc(-c2ccc(C)cc2)c1S(=O)(=O)Nc1cc(C)c(Cl)cc1OC	8.9µM*
CC(C)c1ccc(N2C(=O)N[C@@H]3CCN(C(=O)c4ccc(C(F)(F)F)cc4)[C@@H]3C2=O)cc1	i
O=C(N1CCC(Cc2nc(C3CCOCC3)no2)CC1)C1(c2ccccc2)CC1	10%
O=C1N(Cc2ccccc2)CCOC12CCN(Cc1cc(F)ccc1F)CC2	i
Cc1ccc(CN2CCC(CNc3ncnc4onc(-c5ccc(Cl)cc5)c34)CC2)cc1	3.2µM*
COc1ccccc1CCNC(=O)C1CCN(c2nnc(-n3cccc3CNc3ccc(C)cc3)s2)CC1	-10%
COc1ccc(OC)c(NC(=O)Cn2cc(C(=O)c3ccccc3)c3ccccc32)c1	i
O=C(NCc1ccc2c(c1)CCN2C(=O)c1ccc(F)cc1)c1ccco1	2.8µM*
CN(CC1CCOC1)S(=O)(=O)c1ccccc1Cl (stereo not given)	78%[5.79 µM]
Cc1ccc(NC(=O)Cn2cccc2-c2nc(-c3ccccc3)no2)c(Cl)c1	5%
CC(C)(C)OC(=O)N1CCC(c2c(C(=O)O)cnn2-c2ccc(F)cc2F)CC1	5%
Cn1ncc2c(C(=O)NC3CC3)cc(-c3cccnc3)nc21	-23%
Cc1ccc(-c2cccc(C(=O)N3CCCC(O)(CN4CCCC4)C3)c2)o1 (stereo not given)	11µM*
COCCN1C(=O)[C@@H]2C[C@@H](CN2C(=O)c2cnccn2)Oc2ccccc21	10%[44.1 µM]
SMILES	Pf Dd2 inh
CC(C)C1CNC(Cc2ccccc2)CN1C(=O)OC(C)(C)C (stereo not given)	8.9µM*
CC(C)N1C(=O)C2(CCCCC2)C1C(=O)N1CCN(C)CC1 (stereo not given)	-18%
CC(C)c1ccc(C(=O)N2CC[C@H](N(C)C)[C@H](CCC(=O)O)C2)c(=O)[nH]1	-17%
CCn1ccc(C(=O)N2CCC(N3C[C@H](O)C[C@H]3C(=O)NC3CCCCC3)CC2)n1	-7%
CN1CCN(S(=O)(=O)c2cc(C(=O)O)cc(-c3ccncc3)c2)CC1	-19%
CNc1ccc(C(=O)NCCCc2c(C)noc2C)cn1	7%
CCN1C(=O)C2CC3(CCN(S(=O)(=O)c4ccc5c(c4)CCC5)CC3)CN2C1=O (stereo not given)	i
CN1CCN(C(=O)c2ccccc2C2CCNC2)CC1 (stereo not given)	-3%
CCn1cc(C(=O)NCc2ccccc2Cl)c(=O)c2cc(S(=O)(=O)N3CCCCC3)ccc21	1%
COc1ccc(N2CCN(C(=O)c3cc(S(=O)(=O)N4CCCCCC4)cn3C)CC2)cc1	-20%
COc1ccc(CC(=O)NC2CCN(c3cc(-c4ccc(F)cc4)[nH]n3)C2)cc1 (stereo not given)	-10%
COCCNC(=O)CC[C@]12CC[C@](C)(O)C[C@H]1C(C)(C)C[C@@H]2NCc1ccc(CO)o1	8%
Cc1cccc(CN2CCn3c(nnc3[C@@H]3C[C@@H](O)CN3C)C2)c1	-11%
CN1C(=O)[C@H]2CN(Cc3cn[nH]c3-c3cccs3)C[C@H]2C1=O	i
O=C(c1ccccc1)N1CCCC(n2cc(-c3nc(C4CC4)no3)nn2)C1 (stereo not given)	232%
COc1cccc2cc(-c3nc(Nc4cccc(C)c4C)sc3C)c(=O)oc12	5%
COc1ccccc1CN1CC[C@@H]2OCC(=O)N(Cc3c[nH]c4ccccc34)[C@H]2CC1	4.5µM*
Cc1ccc(NC(=O)Cn2cccc2-c2nc(-c3ccccc3)no2)cc1	90%

Screens deposited in PubChem by National Center for Advancing Translational Sciences (NCATS).
